Source: PubChem (National Center for Advancing Translational Sciences (NCATS))
ALDH1A1 inh – qHTS Assay for Inhibitors of Aldehyde Dehydrogenase 1 (ALDH1A1) | AID 1030, 2008 | Aldehyde dehydrogenase 1A1 (Homo sapiens), P00352 | 220,000 tested, 7.3% active | Potency, µM (top dose mostly 75.3 µM), for inactives: top-dose activity, negative = inhibition, actives largely listed as inhibitors | Purified ALDH1A1, NADH fluorescence, propionaldehyde substrate;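 also: potency is read from the fitted curve at half-maximal effect; plate controls were no enzyme wells and a reference inhibitor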
IMPase Li inh – qHTS Assay for Identifying the Cell-Membrane Permeable IMPase Inhibitors: Potentiation with Lithium | CHO-M1 cells, IP1 TR-FRET (IP-One), carbachol + lithium | Potency, µM (series often up to 59.4 µM), for the others: at the highest dose activity, negative = IMPase inhibition, actives largely listed as inhibitors | 210,000 tested, 0.35% active | AID 1457, 2008; active = well fitted inhibition curve with a large enough effect; inconclusive = small, poorly fitted or top-dose-only effect; inactive = no such curve, though single readings can be large or run the other way;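 also: IP1 builds up when IMPase is blocked and the TR-FRET signal falls; potency is read from the fitted curve at half-maximal effect; plate controls were basal vehicle for no effect and high inhibitor control for full effect; nearly all actives have a fitted effect of over 50% in size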
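CHO-M1, 2000 cells/well, 16–30 h culture; cpd + low Li+, 30 min 37C; lysis with d2-IP1/Eu-anti-IP1 Ab, 10 min RT; TR-FRET 665/620 ratio and 620 channel; AC50 via Hill.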
PNC inhibitor – High Content Assay for Compounds that inhibit the Assembly of the Perinucleolar Compartment; PC3M PTB-GFP, PNC prevalence imaging, 16 h; stronger effect = lower value; activity change (PNC), negative = inhibition, % at 10 µM; 140,000 tested, 3.1% active;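 active = readout at or below -70, meaning at least 70% loss of cells showing the perinucleolar compartment, a nuclear body marking cancer cells; inconclusive = readout between -30 and a set limit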;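 also: plate controls were DMSO wells for no effect and camptothecin positive control wells for full effect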
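Read-out is percentage of cells bearing a perinucleolar compartment, from automated 20x imaging of fixed, Hoechst-stained PC3M PTB-GFP cells. Cells were seeded 4 h, then exposed 16 h to compound (23 nl of library stock) in duplicate plates.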
IMPase inh – qHTS Assay for Identifying the Cell-Membrane Permeable IMPase Inhibitors; CHO-M1 cells, IP1 accumulation, HTRF TR-FRET ratio; Inositol monophosphatase 1 (Rattus norvegicus), P97697; inhibition (IP1 accumulation), % at 46.1 µM; 120,000 tested, under 10 active; active = well fitted curve in the direction sought with a large enough effect in the signal ratio, not every such curve was filed as active; inconclusive = small, poorly fitted or top-dose-only effect, or a change in a side signal; inactive = no such curve, though single readings can be large or run the other way; the % refers to the signal ratio;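 also: cells stimulated with carbachol in lithium chloride buffer; plate controls were DMSO basal wells for no effect and reference inhibitor wells for full effect; higher means more IMPase inhibition seen as more IP1 and lower FRET ratio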
Target sequence (P97697 whole entry, looked up): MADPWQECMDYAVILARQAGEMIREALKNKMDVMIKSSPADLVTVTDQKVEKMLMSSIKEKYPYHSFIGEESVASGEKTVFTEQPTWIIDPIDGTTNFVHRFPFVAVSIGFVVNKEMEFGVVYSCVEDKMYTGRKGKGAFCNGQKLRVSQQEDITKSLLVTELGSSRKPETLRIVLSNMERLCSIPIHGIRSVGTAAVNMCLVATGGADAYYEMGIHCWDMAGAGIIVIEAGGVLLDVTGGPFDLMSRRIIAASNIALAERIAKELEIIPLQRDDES
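Seeded CHO-M1 cells were dosed with compound at up to 46 uM, stimulated with carbachol for 30 min, then lysed in IP-One detection reagents. Higher IP1 lowers the TR-FRET signal.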
HPGD block – qHTS Assay for Inhibitors of HPGD (15-Hydroxyprostaglandin Dehydrogenase); 15-hydroxyprostaglandin dehydrogenase [NAD(+)] (Homo sapiens), P15428; purified HPGD, NADH fluorescence kinetic, PGE2 substrate; Potency, µM, for inactives: at the highest dose activity change, negative = inhibition, actives largely listed as inhibitors; 150,000 tested, 4.3% active; AID 894, 2007; also: potency is read from the fitted curve at half-maximal effect
Target sequence (P15428 whole entry, looked up): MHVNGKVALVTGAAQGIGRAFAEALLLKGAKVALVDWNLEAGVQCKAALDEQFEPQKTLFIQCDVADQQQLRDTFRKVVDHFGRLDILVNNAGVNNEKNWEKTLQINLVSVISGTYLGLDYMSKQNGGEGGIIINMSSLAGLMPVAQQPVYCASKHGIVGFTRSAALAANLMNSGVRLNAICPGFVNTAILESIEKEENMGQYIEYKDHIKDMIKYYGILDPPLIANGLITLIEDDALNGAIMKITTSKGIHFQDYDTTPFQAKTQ
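20 nM HPGD preincubated 15 min at room temperature with compound in 50 mM Tris-HCl pH 8, 0.01% Tween 20. Started with 1 mM NAD+ and 30 uM prostaglandin E2; NADH fluorescence (360/450 nm) read 5 times over 30-s intervals, last minus first.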
Starred values were filed as active, the others as inactive; ? = inconclusive; / = not tested or not shown; [ ] = dose if it differs, or a comment. Hits are enriched below; roughly 11% of the tested compounds scored in any of these assays. Unless noted, calls follow the shape of the dose curve; as a rule, active = well fitted inhibition curve with a large enough effect (not every such curve was filed as active); inconclusive = small, poorly fitted or top-dose-only effect, or another doubt; inactive = no such curve, though single readings can be large or run the other way. Unless noted, % is scaled to controls: 0 for no effect and ±100 for the full control effect.

SMILES | ALDH1A1 inh | IMPase Li inh | PNC inhibitor | IMPase inh | HPGD block
CCOC(=O)c1sc(-c2ccc(OC)cc2)cc1N | ? | -26.1%[38.3 µM] | 30.4 | 1.2 | ?
C=CCNC(=O)COc1ccc(Br)cc1Cl | 4.7% | -0.3%[38.3 µM] | -113.7* | 2.1 | ?
C=CCOC(=O)N[C@H](C[N+](=O)[O-])c1ccccc1 | 9.1% | 15.3% | / | / | -11.0%
Cc1ccc(S(=O)(=O)Cc2sc3ccccc3[n+]2C)cc1 | ? | 18.8%[38.3 µM] | 26.0 | 8.4 | 22.4µM*
CCn1c2ccccc2c2cc(N)ccc21 | ? | -0.9%[38.3 µM] | 2.7 | ? | ?
COc1cccc(NC(=O)C2CCC(CNS(=O)(=O)c3cccs3)CC2)c1 (configuration not stated) | 12.6µM* | 4.4% | / | / | /
O=C(/C=C/c1ccco1)c1ccc(O)cc1 | 15µM* | -3.5% | / | / | /
O=C(Cn1c(=O)n(Cc2ccco2)c(=O)c2cc(Cl)ccc21)NCC1CCCO1 (configuration not stated) | 25.1µM* | 17.3%[38.3 µM] | ? | 12.2 | 0.8%
O=C(NN=C1CCCC1)NC1CCCCC1 | -3.2% | -4.9% | -118.2* | / | -9.2%
CCc1ccccc1Nc1nc2cc(Cl)c(Cl)cc2nc1-n1nc(C)cc1C | / | / | / | 2.7 | /
C/C(=N/NC(=O)c1cccs1)c1ccc(NC(=O)COc2ccc(Cl)cc2)cc1 | 7.8% | 10.0%[38.3 µM] | 49.2 | -5.5 | -14.2%
Cc1cc(=O)[nH]c(S/C=C/c2ccccc2)n1 | -5.1% | 13.3%[38.3 µM] | -29.1 | -0.8 | 20µM*
CCOc1ccc2nc(SC3CC(=O)N(c4ccc(C)cc4)C3=O)sc2c1 (configuration not stated) | 2.24µM* | 17.9%[38.3 µM] | 2.8 | 2.4 | -6.5%
CC1CCN(c2c(NCC3CCC(C(=O)N4CCCC(C)C4)CC3)c(=O)c2=O)CC1 (configuration not stated) | 7.1% | 0.0%[38.3 µM] | 40.5 | 0.5 | 0.631µM*
NS(=O)(=O)c1ccc(CCNC(=O)CSc2cccs2)cc1 | ? | 4.0% | / | / | /
CCOC(=O)c1sc2nc(-c3ccco3)c3c(c2c1N)CC(C)(C)OC3 | ? | -14.1%[38.3 µM] | 24.5 | -5.8 | ?
O=C(NN=C1CCCCCC1)c1cn(-c2ccccc2)nc1-c1ccccc1 | 3.55µM* | 7.6% | 29.7 | / | -4.3%
CC(=O)c1ccc(OCc2ccc(C(=O)c3ccccc3)cc2)cc1 | 11.2µM* | 23.3% | / | / | /
CN(C)CCCNC(=O)COc1ccc(Br)cc1Cl | -2.9% | 2.5% | -87.3* | / | -18.6%
COC(=O)c1c(-c2ccccc2Cl)noc1/C=C/N(C)C | 1.26µM* | 12.0% | / | / | /
COC(=O)[C@@H]1CCCN1Cc1nc(Cc2ccccc2F)no1 | ? | 7.8% | / | / | /
O=C(CCNS(=O)(=O)c1cccc2nonc12)N1CCN(c2cccc(Cl)c2)CC1 | 2µM* | -14.1%[38.3 µM] | ? | 11.0 | -9.9%
CSc1nc2sc3c(c2c(=O)n1C1CCCCC1)CCN(C)C3 | 6.9% | 18.2% | -9.8 | 12.4 | -2.6%
CCC(=O)Nc1cnc(NC(=O)c2cccc(F)c2)cc1C | 3.4% | -0.1% | -100.0* | 1.7 | -14.1%
CC(C)(C)NC(=S)NC(=O)C12CC3CCC(CC(C3)C1)C2 | ? | 0.2% | 22.3 | 16.5 | 0.4%
SMILES | ALDH1A1 inh | IMPase Li inh | PNC inhibitor | IMPase inh | HPGD block
COc1ccc(-c2nc3n(n2)C(c2ccccc2OC)C(C(=O)Nc2cccnc2)=C(C)N3)cc1 (configuration not stated) | / | / | / | -2.3 | /
COc1ccccc1OCCCCn1c(-c2ccc(Cl)cc2)nc2ccccc2c1=O | / | / | / | 0.2 | /
COc1ccc(C2=C(Nc3ccc(F)cc3)c3ccccc3C2=O)cc1 | ? | 10.4%[38.3 µM] | -12.7 | 2.7 | 25.1µM*
O=S(=O)(c1cnc(Cl)c(Br)c1)N1CCc2ccccc21 | 2.82µM* | / | / | / | /
O=c1c(CCc2ccccc2)nc2cnc(Nc3ccccc3)nc2n1Cc1cccs1 | -3.8% | ? | / | / | -9.2%
CC(=O)OCCC(C)CCC=C(C)C (configuration not stated) | -8.3% | -5.1% | / | / | -9.6%
CCOC(=O)c1sc(=S)n(-c2ccc(Cl)cc2)c1C | ? | 8.2% | ? | -12.9[0.369 µM] | -9.0%
O=C(COC(=O)c1cnccn1)c1ccc(Br)cc1 | -19.8% | 8.4%[38.3 µM] | 12.9 | 3.1 | -6.4%
CC1=CC(C)C2C(=O)N(O)C(=O)C2C1 (configuration not stated) | 14.1µM* | 33.6%[38.3 µM] | ? | -2.1 | 1.9%
Cc1nc(N[C@@H](Cc2ccccc2)C(=O)O)c2oc3ccccc3c2n1 | 17.8µM* | -12.3%[38.3 µM] | 51.7 | -3.9 | -15.2%
O=C(NCCN1CCOCC1)C1CCC(CNS(=O)(=O)c2ccccc2)CC1 (configuration not stated) | 12.6µM* | 1.8% | 14.1 | / | -11.7%
CC1(C)Cc2c(sc3nn[nH]c(=O)c23)CO1 | ? | 0.3%[38.3 µM] | -84.7* | -6.6 | ?
Cc1ccc(C2C3=C(CC(C)(C)CC3=O)Nc3[nH]c(=S)[nH]c(=O)c32)cc1 (configuration not stated) | -0.3% | 1.1% | ? | 7.7 | 17.8µM*
Cc1nn(-c2ccccc2)c2c1C1(C(=O)N3c4c(cccc41)C(C)CC3(C)C)C(C#N)=C(N)O2 (configuration not stated) | 0.251µM* | 47.6%[38.3 µM] | 24.2 | 12.1 | -27.2%
O=C(CN(c1ccc(Cl)cc1)S(=O)(=O)c1ccc(Cl)c([N+](=O)[O-])c1)NCCc1ccc(F)cc1 | 10.6% | 17.5% | -1.4 | / | -5.3%
C[C@@]12CC(=O)[C@@H]3[C@@H](CCC4=CC(=O)CC[C@]43C)[C@@H]1CC=C2CC(=O)O | 5.8%[13.5 µM] | -11.9% | / | / | -6.5%
O=C1N=C(N2CCOCC2)S/C1=C\c1ccc(OS(=O)(=O)c2ccccc2)cc1 | 28.2µM* | 11.0% | / | / | /
COc1nc(-c2ccccc2)ccc1-c1noc(-c2ccccc2F)n1 | ? | -22.3%[38.3 µM] | -4.1 | -3.0 | ?
Cc1ccc(-n2c(Cl)c(Cl)nc(Cl)c2=O)cc1 | 0.631µM* | 16.8% | ? | / | 2.51µM*
CCOC(=O)CSc1nc(C2CC2)cc(-c2ccc(Cl)cc2)c1C#N | 31.6µM* | 23.1% | ? | -0.2 | ?
O=C(N/N=C/c1ccc(O)cc1)c1csc2c1CCCC2 | -11.3% | 15.0% | 36.9 | 13.0 | -22.6%
CC(C)C[C@@H](CC(=O)N[C@@H](CCC(=O)O)CC(=O)O)NC(=O)[C@@H]1CCCC[C@H]1NC(=O)C[C@H](CCCN)NC(=O)C[C@H](CO)NC(=O)[C@@H]1CNCC[C@H]1N | 6.2% | 2.3% | / | / | -6.5%
C=CCN1C(=O)C2C3CC(=O)C(c4ccccc43)C2C1=O (configuration not stated) | 16.2% | 1.6% | / | / | /
CCC(=O)Nc1nc(-c2ccc3c(c2)OCCO3)cs1 | ? | 4.9%[38.3 µM] | -8.9 | -4.4 | -5.4%
